# Test results taken from the supplement of paper PMC4840960.
# ± gives the standard deviation of the averaged measurements.
# Experiments:
# [1] = test system: E18 rat cortical neuron-glia co-culture; test: fiber score / MBP score (myelination specific beyond OL differentiation) (ratio); higher = more myelination-specific MBP alignment; conditions: 1 µM; treatment time: 8 days (DIV5-DIV13)
# How it was run: (§1)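 Primary E18 rat cortical co-cultures (papain-dissociated, 20,000 cells/well on poly-d-lysine/laminin 96-well plates) received library compounds at 1 or 5 µM in myelination medium from DIV5 to DIV13. Cells were fixed in 4 % paraformaldehyde and immunostained for MBP and Olig2 with DAPI, and four 10X fields per well in duplicate wells were analysed. The read-out is fiber score (continuous MBP fiber length per Olig2+ nucleus) divided by MBP score (thresholded MBP area × intensity per Olig2+ nucleus).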
# [2] = test system: E18 rat cortical neuron-glia co-culture; test: myelination (MBP fiber length per Olig2+ nucleus), % of 1 µM DAPT response (DMSO = 0) (% of DAPT); higher = more myelination, active = 50 or more; conditions: treatment time: 8 days (DIV5-DIV13)
# How it was run: as §1, with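 “Myelination was continuous straight” for “The read-out is fiber score (continuous”, “nucleus, normalised to 0.1 % DMSO (0) and a 1 µM positive control (100).” for “nucleus) divided by MBP score (thresholded MBP area × intensity per Olig2+ nucleus).”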
Compound,fiber score / MBP score [1],myelination ([2]; 1 µM),myelination ([2]; 5 µM)
CSc1ccc2c(c1)N(CCC1CCCCN1C)c1ccccc1S2 (stereo not drawn) [Thioridazine],0.479,-11.4 (inactive),< -29.5 (inactive)
C=CCc1ccc(O)c(-c2ccc(O)c(CC=C)c2)c1 [Honokiol],0.744,-2.87 (inactive),–
NNCCc1ccccc1 [Phenelzine],0.849 ± 0.21,-25.5 (inactive),–
Cc1c2oc3c(C)ccc(C(=O)N[C@@H]4C(=O)N[C@H](C(C)C)C(=O)N5CCC[C@H]5C(=O)N(C)CC(=O)N(C)[C@@H](C(C)C)C(=O)O[C@@H]4C)c3nc-2c(C(=O)N[C@@H]2C(=O)N[C@H](C(C)C)C(=O)N3CCC[C@H]3C(=O)N(C)CC(=O)N(C)[C@@H](C(C)C)C(=O)O[C@@H]2C)c(N)c1=O [Dactinomycin],–,< -33.5 (inactive),< -33.5 (inactive)
C[C@@H]1C[C@H]2[C@@H]3CCC4=CC(=O)C=C[C@]4(C)[C@@]3(F)[C@@H](O)C[C@]2(C)[C@@]1(O)C(=O)CO [Dexamethasone],0.824,-36.6 (inactive),< -84.9 (inactive)
O=c1c(-c2ccccc2)c1-c1ccccc1 [Diphenylcyclopropenone],0.809,-43.4 (inactive),–
O=c1c(O[C@@H]2O[C@H](CO)[C@H](O)[C@H](O)[C@H]2O)c(-c2ccc(O)c(O)c2)oc2cc(O)cc(O)c12 [Hyperoside],0.853,-69.1 (inactive),–
CN1CCN(CCCN2c3ccccc3Sc3ccc(C(F)(F)F)cc32)CC1 [Trifluoperazine],0.177,-80.1 (inactive),–
